Hits are enriched below; roughly 5.8% of the tested compounds scored in any of these assays.
GBA mod – alters purified human glucocerebrosidase activity. P04062. purified enzyme, resorufin glucoside fluorescence (screen aimed at inhibitors), 20 min. Potency, µM. 48,000 tested, 1.1% active; in the data active means potency below about 15 µM; inconclusive means mostly about 16 µM to 33 µM;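 further: the screen sought inhibitors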
Target sequence (P04062 whole entry, looked up): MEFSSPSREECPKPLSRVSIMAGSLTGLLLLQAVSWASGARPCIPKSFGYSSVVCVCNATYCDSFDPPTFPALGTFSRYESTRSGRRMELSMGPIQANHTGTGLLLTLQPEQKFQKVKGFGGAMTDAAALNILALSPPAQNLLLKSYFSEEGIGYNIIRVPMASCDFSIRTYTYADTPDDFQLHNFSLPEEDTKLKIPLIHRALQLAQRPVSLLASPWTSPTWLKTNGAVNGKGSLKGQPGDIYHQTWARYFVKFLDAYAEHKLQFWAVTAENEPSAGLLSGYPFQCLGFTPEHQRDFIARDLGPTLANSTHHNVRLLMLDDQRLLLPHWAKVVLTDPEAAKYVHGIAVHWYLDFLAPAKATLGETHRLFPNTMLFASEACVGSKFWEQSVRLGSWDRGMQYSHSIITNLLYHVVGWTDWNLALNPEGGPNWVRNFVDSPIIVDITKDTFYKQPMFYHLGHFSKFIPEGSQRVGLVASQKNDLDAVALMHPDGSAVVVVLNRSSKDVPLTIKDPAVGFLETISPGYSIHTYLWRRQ
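Wild-type enzyme at 0.2 nM final in 50mM citric acid/KH2PO4, 10mM sodium taurocholate, 0.01% tween-20, pH 5.9, with resorufin beta-D-glucopyranoside at 30 uM final. Compounds titrated, 20 min at RT, red fluorescence read; AC50 from titration.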
Luciferase inh – inhibitors of firefly luciferase; P08659; Potency, µM (top dose mostly 57.1 µM), for the others: top-dose activity change, negative = inhibition, hits mostly inhibitors; purified firefly luciferase, luminescence, 8 min; 72,000 tested, 2.2% active; further: on the % scale 0 is the no-effect control and ±100 the full control effect; nearly all actives have a fitted effect of over 40% in size
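Here, luciferase activity is measured as luminescence following an 8 min room-temperature reaction at 10 uM ATP, pH 7.2. Every library sample is titrated.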
Bst PK mod – alters activity of Bacillus stearothermophilus pyruvate kinase; Potency, µM; purified pyruvate kinase, luminescence ATP production; ribose 5-phosphate activator present at AC10; 51,000 tested, 1.2% active; AID 361; in the data active means potency below about 11 µM; inconclusive means mostly about 12 µM to 25 µM;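 the screen sought inhibitors and activators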;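 further: scaled between full activation by ribose 5 phosphate and full inhibition by luteolin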
TSHR ag – agonists of human thyroid stimulating hormone receptor. Potency, µM (highest dose often 57.1 µM), for inactives: top-dose activation, most hits filed as activators. HEK293-CNG-TSHR cells (CNG channel as cAMP sensor), membrane potential dye, cAMP. P16473. 73,000 tested, 0.48% active; active means well fitted activation curve with a large enough effect in the main read-out, with a control signal flat, not every such curve was filed as active; inconclusive means small, poorly fitted or top-dose-only effect, or a change in a side signal; inactive means no such curve, though single readings can be large or run the other way; % of control where 0% means no effect;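 further: the control signal comes from parental cells without the receptor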
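cAMP rise detected as CNG-channel membrane depolarization by fluorescent dye (emission 590 nm), 30 min after compound, following 60 min dye loading containing 100 uM RO 20-1724 at room temperature. Cells: TSHR/CNG HEK 293, with parental CNG HEK 293 as control.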
HEK293 cAMP ctrl – counter-screen for TSHR agonists: cAMP increase in parental HEK293 | parental HEK293 CNG cAMP sensor, membrane potential fluorescence | Potency, µM (highest dose often 57.1 µM), for the others: at the top dose activation, actives largely listed as activators | 73,000 tested, 2.5% active; further: % of control where 0% means no effect; nearly all actives have a fitted effect of over 55% in size
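Parental HEK 293 cells stably expressing a cAMP-gated CNG channel were loaded with membrane potential dye containing 100 uM RO 20-1724 for 60 min. Compound added for 30 min; depolarization read as fluorescence intensity at 590 nm.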
* = called active by the depositor; i = inactive; ? = inconclusive; . = no result shown; ! = a repeat was not active; [ ] = dose if it differs, or a comment. Unless noted, the call rests on the fitted dose curve; in most records, active means well fitted curve in the direction sought with a large enough effect; inconclusive means small, poorly fitted or top-dose-only effect, or another doubt; inactive means no such curve, though single readings can be large; an effect the other way counts as inactive or inconclusive. Potency means the concentration at half of the fitted maximal effect.

SMILES	GBA mod	Luciferase inh	Bst PK mod	TSHR ag	HEK293 cAMP ctrl
O=C(Nc1ncc(Cc2ccccc2)s1)C1CCCO1 (stereo not given)	.	10µM*	.	-14%	8%
O=C(CN1CCN(Cc2ccccc2)CC1)N1CCCc2c1c(=O)oc1ccc(O)cc21	14*	2%	>57	-21%	-15%
Cn1c(SCC(=O)c2ccc3c(c2)OCO3)nnc1-c1ccccn1	>77	1%	>57	?	?
Cc1noc(C)c1-c1cncnc1-n1ccnc1	.	2%[2.29 µM]	.	5%	-1%
COC(=O)C/C=C\[C@@H](C)[C@@H](/C=N\OCC[C@H]1C=C[C@H](OC(C)=O)[C@@H](COC(C)=O)O1)NS(=O)(=O)c1ccc(C)cc1	.	1%[11.4 µM]	.	-3%[11.4 µM]	6%[11.4 µM]
COC(=O)/C=C\c1cc(O)ccc1O	.	-14%	.	-2%	-3%
CCN1CCCC1Cn1c(-c2ccccc2)nc2c(NC3CCCCC3)nc(C)nc21 (stereo not given)	.	.	.	?	20µM*
O=C(Nc1cccc(-c2cn3ccsc3n2)c1)c1ccccc1	>77	25µM*	i	1%	-4%
Cc1cc(-c2nnc3n2N=C(c2ccc(-c4ccccc4)cc2)CS3)n[nH]1	i	-8%	.	?	32µM*
Clc1ccc(OCc2nnc(SCc3nc4ccccc4[nH]3)n2Cc2ccco2)cc1	>77	-4%	>57	22%	28%
Clc1ccc(-c2nn3cnnc3s2)c(Cl)c1	>77	-4%	10*	27%	13%
COc1ccccc1NC(=O)Nc1ccc2c(c1)OCCO2	>77	13µM*	i	-9%	10%
Cc1ccc2nc(-c3ccc(N)cc3)sc2c1S(=O)(=O)O	.	.	.	7%	12%
Nc1nc(-c2ccc3c(c2)OCCO3)cs1	?	25µM*	i	-10%	-10%
COc1ccc2nc(NCN3C(=O)c4ccccc4C3=O)sc2c1	.	2%[11.4 µM]	.	4%[11.4 µM]	-4%[11.4 µM]
CC(=O)NCc1nc2ccccc2n1C(C)C	.	-3%	.	-1%	-5%
CSc1nnc2n(C3CCCCC3)c(=O)c3c4c(sc3n12)CCCC4	.	2%[25.5 µM]	>26	.	.
O=C(NC1CCCCC1)c1noc2c1CCCCC2	>77	20µM*	.	5%	15%
CC(CN(C)C)NC(=O)c1ccc(Cc2nc3ccccc3[nH]2)cc1 (stereo not given)	.	.	.	2%	-9%
CC(C)(C)c1ccc(S(=O)(=O)/C=C\C#N)cc1	.	-28%	.	?	25µM*!
COc1ccc(-c2cc3ccccc3n2CC(O)Cn2nc(C)cc2C)cc1 (stereo not given)	>77	1%	>57	1%	13%
Cn1c(=O)c2c(nc(CN3CCN(c4cccc(Cl)c4)CC3)n2CCc2ccccc2)n(C)c1=O	>77	0%	>57	?	7.9µM*
O=C(NCCN1CCOCC1)c1ccc2c(c1)ncn2C1CCCCC1	15*	-1%	>57	2%	5%
COc1ccc(C(=O)OCCN2C(=O)c3ccccc3C2=O)cc1	.	.	.	20%	11%
COc1ccccc1N=c1oc2cc(O)ccc2cc1C(N)=O	.	7.9µM*	.	.	5%
SMILES	GBA mod	Luciferase inh	Bst PK mod	TSHR ag	HEK293 cAMP ctrl
COc1cc(/C=N/NC(=O)c2cc(-c3ccccc3)n[nH]2)cc(OC)c1OC	.	.	.	-3%	7%
O=C(O)C1(C(=O)O)CCN(S(=O)(=O)c2ccccc2)CC1	.	3%[11.4 µM]	.	6%[11.4 µM]	-1%[11.4 µM]
COc1nc(N)nc2c1ncn2[C@@H]1C[C@H](O)[C@@H](CO)O1	.	6%[11.4 µM]	.	1%[11.4 µM]	1%[11.4 µM]
O=C(NCc1ccc(F)cc1)C1CCN(C(=O)NCc2ccccc2)CC1	>77	-1%	>57	?	4µM*
COc1ccc2[nH]cc(CCNc3ccnc(-c4ccccc4C)n3)c2c1	.	-1%[2.29 µM]	.	-4%	-11%
COc1cccc(CNc2ccc(Br)cn2)c1O	.	5µM*	i	.	.
c1ccc(N(c2ccccc2)c2nc(N3CCCC3)nc(-n3ccnc3)n2)cc1	.	2%	>57	?	?
O=C(Nc1ccc(N2CCCCC2)c(Cl)c1)c1ncn[nH]1	>77	10µM*	.	-17%	-5%
CN(C)Cc1ccc(-c2cc3onc(-c4ccccc4)c3c(=O)n2C)cc1	.	4µM*	.	.	-3%[11.4 µM]
CN(C)Cc1ccccc1-c1nccc(N(C)Cc2ccco2)n1	.	-2%[2.29 µM]	.	?	32µM*
